From PubChem BioAssay
The list is not random: actives were taken first. Their share in the collection is about 4.8%.
ssDAF-12 act = S. stercoralis DAF-12 nuclear receptor activators, primary screen, cell-based, luminescence, HEK293, GRIP1 co-expression, lit1-tk-luc; Nuclear hormone receptor DAF-12 (Strongyloides stercoralis); HEK293 ssDAF-12/GRIP1 lit1-tk-luc reporter; % of 3 µM dafachronic acid response; activation, % at 6.8 µM; 1% of 370,000 active; AID 652126, 2013;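 active = activation above the mean over all tested compounds plus 3 SD, cut at about 0.9% in these data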
SMARCA2 act = SMARCA2 (BRM) function activators, primary screen, cell-based, luminescence, high throughput. 1% of 370,000 active. activation, % at 9.1 µM. MG213 cells, MMTV-luciferase reporter, dexamethasone, overnight; in the data active = activation above about 7.8%
hcDAF12 agonist = H. contortus DAF-12 nuclear receptor activators, primary screen, cell-based, luminescence, HEK293, lit1-tk-luc reporter. HEK293 hcDAF-12 lit1-tk-luc reporter; 0% DMSO, 100% Δ7-dafachronic acid. activation, % at 6.8 µM. 1.4% of 370,000 active;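 active = activation above the mean of all tested compounds plus 3 SD, cut at about 5.5% in these data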
DAX1 inh-1 = DAX1 (NR0B1) inhibitors, primary screen, cell-based, HEK293, Gal4-DAX1, luciferase luminescence; HEK293 Gal4-DAX1 luciferase reporter; AID 504766, 2011; 0.99% of 340,000 active; inhibition, % at 6.75 µM;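 active = inhibition above the mean over all tested compounds plus 3 SD, cut at about 4.2% in these data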;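 note: inhibition shows as a rise in luminescence from relieved DAX1 repression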
Target sequence (P51843 207-470 limits assumed): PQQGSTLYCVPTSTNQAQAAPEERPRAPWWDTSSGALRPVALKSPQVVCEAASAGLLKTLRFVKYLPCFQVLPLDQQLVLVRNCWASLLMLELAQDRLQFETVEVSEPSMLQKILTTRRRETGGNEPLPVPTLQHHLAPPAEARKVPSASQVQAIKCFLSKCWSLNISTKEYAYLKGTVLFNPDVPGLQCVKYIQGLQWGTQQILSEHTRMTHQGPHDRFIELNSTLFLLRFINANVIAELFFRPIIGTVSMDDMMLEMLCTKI
DAX1 inh-2 = DAX1 (NR0B1) inhibitors on StAR promoter, primary screen, cell-based, luminescence, SF-1 (NR5A1), full-length DAX-1 | inhibition, % at 6.8 µM | HEK293T StAR-luciferase reporter, SF-1/DAX-1 repression relief | 1.1% of 370,000 active;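 active = inhibition above the mean over all tested compounds plus 3 SD, cut at about 3.6% in these data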;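 note: higher inhibition means more luminescence from relief of DAX-1 repression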
hgDAF12 agonist = H. glycines DAF-12 receptor agonists, primary screen, cell-based, luminescence, HEK293, GAL4 fusion, UAS-luciferase | HEK293 GAL4-hgDAF12 UAS-luciferase reporter, agonist luminescence; normalized to butyrate control | 1.8% of 370,000 active | activation, % at 6.8 µM | AID 687014, 2013 | Nuclear hormone receptor DAF-12 (Heterodera glycines), GAL4 fusion;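 active = activation above a cutoff set at the mean of all screened compounds plus 3 SD, cut at about 10% in these data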
A number is an active result; . = inactive; / = no result given.

SMILES	ssDAF-12 act	SMARCA2 act	hcDAF12 agonist	DAX1 inh-1	DAX1 inh-2	hgDAF12 agonist
O=C(CC(=O)c1ccccc1)Nc1ccc2c(c1)OCCO2	.	.	.	.	.	11.9
CC(=O)Nc1sc(C)c(C)c1C(=O)OCC(=O)Nc1ccccc1C(F)(F)F	.	.	.	.	.	10.7
O=C(CSc1ccccc1)NCCc1ccccc1	.	.	.	5.6	.	.
Cc1cc(-c2ccc(C)c(S(=O)(=O)NCC3CCN(Cc4ccccc4F)CC3)c2)on1	.	.	.	.	.	.
CCOc1ccccc1-c1cc(NC)ncn1	.	.	.	/	.	.
CCOC(=O)N1CCN(C(=O)CSC2=NS(=O)(=O)c3cc(F)ccc3N2)CC1	.	.	.	4.8	.	.
CO/N=C/NC(=O)N1OC[C@@H]2COc3ccc4ccccc4c3[C@@H]21	.	.	.	.	.	.
CCOC(=O)Cc1c(C)nc(SC)[nH]c1=O	.	.	.	.	.	10.6
COC(=O)[C@@]12CCCCC3=C1N(CCC3)C(=O)[C@H]2CC(=O)NCc1ccc(OC)c(OC)c1	.	.	.	/	.	.
CCc1ccc(OCC(=O)N2CCc3ccccc32)cc1	.	.	.	.	.	11.9
OC(c1ccccc1)(c1ccccc1)C1CCN(CCCOc2ccc(C(F)(F)F)cc2)CC1	.	.	.	/	.	.
C/C(CC(C)C)=N/Nc1ccc([N+](=O)[O-])cc1[N+](=O)[O-]	.	.	.	.	.	.
COc1ccc(NC(=O)N(C)C[C@@H]2OCCCC[C@@H](C)Oc3ccc(NS(C)(=O)=O)cc3C(=O)N([C@H](C)CO)C[C@@H]2C)cc1	.	.	.	/	.	.
O=C(Cn1cnc2ccccc2c1=O)c1ccc(Cl)cc1	.	.	.	.	.	11
COC(=O)c1sccc1NC(=O)CSc1ccccc1N	.	.	.	4.8	.	.
Cc1cccc(C(=O)Nc2ccccc2C(=O)Nc2ccc(C(=O)O)cc2)c1	.	.	.	6.6	.	.
CC(C)(C)N1Cc2nnn(Cc3ccccc3)c2-c2cc(N3CCCC3)ccc2S1(=O)=O	.	.	.	/	.	.
Cc1cc2nc3c(c(C(F)(F)F)n2n1)CCCC3	.	.	.	6.3	.	.
COc1ccccc1COC(=O)c1cccc(S(=O)(=O)N(C)Cc2ccccc2)c1	.	.	.	/	.	.
C=CCN1[C@@H](Cc2ccccc2)COc2cccc(F)c2S1(=O)=O	.	.	.	/	.	.
CCC(=O)Nc1ccc(/C(C)=N/NC(=O)c2c(Br)c(C)nn2C)cc1	.	.	.	.	.	.
COc1ccc(C(=O)N/N=C\c2ccoc2)cc1	.	.	.	.	.	.
C=CCc1ccc(OCCCCOc2ccc(C(=O)O)cc2)c(OC)c1	3.8	.	.	/	.	.
COc1ccc(C(=O)NCC(=O)OCC(=O)Nc2sccc2C#N)cc1OC	1.1	.	.	6.4	.	.
CC(Sc1nnc(-c2ccc(OC(F)F)cc2)o1)C(=O)NCC1CCCO1 (stereo unspecified)	1.1	.	.	.	.	.
SMILES	ssDAF-12 act	SMARCA2 act	hcDAF12 agonist	DAX1 inh-1	DAX1 inh-2	hgDAF12 agonist
Cc1cc(-c2n[nH]c(=S)n2-c2ccccc2)nn1C	.	7.9	.	.	.	.
Cc1ccc(NC(=O)Cn2nnc(-c3ccncc3)n2)cc1C	.	.	.	/	.	.
O=C(N/N=C/c1c[nH]c2ccccc12)c1cc(Br)ccc1O	1.3	.	.	.	.	.
CC(=O)N1N=C(c2ccc(C)cc2)CC1c1ccco1 (stereo unspecified)	.	.	.	.	.	.
COc1ccc(C(=O)Nc2ccc(CN3CCS(=O)(=O)CC3)cc2)cc1	.	.	.	4.4	.	.
CCn1cc(C(=O)N2CCN(Cc3ccc(C)cc3)CC2)c(=O)c2ccc(C)nc21	.	.	.	/	.	.
C=CCN1[C@H](CO)[C@H](c2ccccc2)[C@@H]1C#N	.	.	.	/	.	.
O=C(/C=C(\Nc1cc(Cl)c(Cl)c(Cl)c1)c1ccccc1)c1ccccc1	1.5	.	.	/	.	.
CC(C)C[C@H]1CNC(=S)N1C[C@H]1CCCN1C[C@H](Cc1ccccc1)N1C[C@H](Cc2ccc(O)cc2)N(CC2CCCCC2)C1=S	.	.	.	/	3.8	.
Cn1ccnc1SCC(=O)Nc1ccccc1	.	.	.	.	.	.
CCOC(=O)C1=NOC(C(=O)NC2CCCC2)(C(=O)c2ccc(OC)cc2)C1 (stereo unspecified)	.	.	.	/	.	.
Cn1c(=O)c2[nH]c(SCC(=O)N3CCN(c4cccc(C(F)(F)F)c4)CC3)nc2n(C)c1=O	.	.	.	/	.	.
CN(C)[C@H]1CCN(c2ccc3c(c2)O[C@@H]2CCN(C2)S3(=O)=O)C1	.	.	.	/	.	.
COc1ccc(CC(=O)N/N=C/c2cccs2)cc1OC	.	.	.	.	.	.
CS(=O)(=O)c1ccc(C(=O)OCC#CCSc2nnc(-c3cccc4ccccc34)o2)cc1	.	/	.	/	/	.
Cc1cc(C)n2nc(SCC(=O)N3CCc4ccccc43)nc2n1	.	.	.	.	.	.
CC1CC(NC(=O)c2c(O)nc3sccn3c2=O)CC(C)(C)C1 (stereo unspecified)	.	.	.	6.4	.	.
CC1CCC(=O)N(CCSc2ccccc2)CC1 (stereo unspecified)	.	.	6.2	.	.	.
CCC(=O)Nc1cccc(-c2cn3cccc(C)c3n2)c1	.	.	.	/	.	.
CCOc1ccc(N(CC(=O)Nc2c(C)n(C)n(-c3ccccc3)c2=O)S(=O)(=O)c2ccc3c(c2)N(C(=O)C2CCC2)CC3)cc1	.	.	.	/	.	.
O=C1C=CC2=C3c4cc(O)c(O)cc4CC3(O)COC2=C1O (stereo unspecified)	.	.	.	5.2	.	.
Cc1ccc(OCC(=O)NC(=S)Nc2ccccn2)c(Br)c1	.	.	.	.	.	.
Clc1ccc(-c2cc(CSc3ccccc3)on2)cc1	.	.	.	.	.	12.8
O=[N+]([O-])c1ccc(O)c(/C=N/n2cnnc2)c1	.	.	.	5.1	.	.
CC(C)NC(=O)c1cc2ccccc2o1	.	.	.	5.1	.	.
COC(=O)C[C@H]1CC[C@@H]2[C@H](COc3ccc(NC(=O)NCc4ccccc4)cc3C(=O)N2C)O1	.	.	.	/	.	.
COc1ccc(C(=O)COc2ccc(C)cc2NC(C)=O)cc1	.	.	.	/	.	10
COc1ccc(OCc2cc(C(=O)N3CCSCC3)no2)c(Cl)c1	.	.	.	.	3.9	.
